# Screening data deposited in PubChem by National Center for Advancing Translational Sciences (NCATS).
# Most compounds without a hit are left out; they make up all but 1.8% or so of the library.
# PI5P4Ka inh = PI5P4K alpha (human) kinase inhibition; PI5P4Kalpha enzyme, ADP-Glo luminescence, 60 min; hits give low values; max response, %; hit rate 1.2% among 330,000; active = max response of -50% or lower; inconclusive = between -30% and -50%; inactive = -30% or higher; also: value at the top dose of about 77 µM
#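 qHTS, 1536-well: enzyme/substrate mix, compound by pin tool, 5 microM ATP final; RT 60 min; ADP-Glo reagents 1 (45 min) then 2 (30 min); luminescence.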
# CtBP-E1A inh = CtBP/E1A binding inhibition; AlphaScreen GST-E1A/His-CtBP binding, 1536-well; hits give low values; activity change, % (no concentration beside the values); hit rate 0.49% among 340,000; AID 651724
#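 In 5 uL wells, 23 nL compound meets equimolar GST-E1A and His-CtBP (5X stock 125 nM each) for 2 h, 37 °C. Beads (5X, 50 ug/mL) then 1 h, 37 °C, dark.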
# pAkt inh = inhibitors of Akt phosphorylation; Neuro2A IGF-stimulated pAkt S473 HTRF, 20 min; hits give low values; activity change, % for hits at 50 µM; hit rate 0.32% among 360,000; in the data active = activity change below about -80%; inconclusive = mostly about -51% to -80%
#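 Single-point screen (50 µM final compound) in Neuro2A cells stimulated 20 min with 6 nM IGF at 37 deg C. After lysis, Ser473-phosphorylated Akt read by HTRF (ex 330 nm, em 615/665 nm) as the 665/615 ratio.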
# Six1-Eya2 inh = Six1/Eya2 interaction inhibition; Q15475+O00167; activity change, % (concentration not given with the values); hit rate 0.56% among 360,000; AlphaScreen GST-Six1/His-Eya2 binding, biochemical; hits give low values; AID 651725
# Target sequence (O00167 whole entry, looked up): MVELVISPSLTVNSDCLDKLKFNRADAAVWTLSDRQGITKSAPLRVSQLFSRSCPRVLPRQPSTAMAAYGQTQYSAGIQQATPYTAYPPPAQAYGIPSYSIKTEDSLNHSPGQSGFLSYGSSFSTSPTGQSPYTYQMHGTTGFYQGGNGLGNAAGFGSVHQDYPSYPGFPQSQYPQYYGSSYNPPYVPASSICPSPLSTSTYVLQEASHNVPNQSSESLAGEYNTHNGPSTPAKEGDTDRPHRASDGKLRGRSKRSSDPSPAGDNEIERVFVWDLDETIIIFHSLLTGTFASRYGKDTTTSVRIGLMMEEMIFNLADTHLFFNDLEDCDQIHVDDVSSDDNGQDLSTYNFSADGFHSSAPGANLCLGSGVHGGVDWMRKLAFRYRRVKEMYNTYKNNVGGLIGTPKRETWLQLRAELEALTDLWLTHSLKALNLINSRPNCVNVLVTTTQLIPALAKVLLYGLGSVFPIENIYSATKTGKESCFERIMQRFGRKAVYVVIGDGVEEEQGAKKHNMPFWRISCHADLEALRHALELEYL
# Target sequence (Q15475 whole entry, looked up): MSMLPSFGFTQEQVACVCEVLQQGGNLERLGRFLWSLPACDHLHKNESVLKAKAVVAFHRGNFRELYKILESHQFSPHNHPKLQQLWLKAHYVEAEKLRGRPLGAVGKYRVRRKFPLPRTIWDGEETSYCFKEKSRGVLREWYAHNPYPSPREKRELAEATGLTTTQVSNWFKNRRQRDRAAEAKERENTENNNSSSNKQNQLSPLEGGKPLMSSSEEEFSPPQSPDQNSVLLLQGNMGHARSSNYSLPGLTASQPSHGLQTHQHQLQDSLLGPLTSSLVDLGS
#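 Six1/Eya2 binding was read as AlphaScreen signal after compounds were pinned into GST-Six1 plus His-tagged Eya2 (5X stock 250/500 nM) in pH 8.0 Tris/NaCl/TCEP buffer, beads added, then incubated 1 h, 37 C, dark.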
# PI4K2A block = inhibitors of human PI4K2A; Q9BTU6; hit rate 0.13% among 420,000; purified PI4K2A, ADP-Glo luminescence, 1 h; hits give low values; activity change, negative = inhibition, % at 76.9 µM; AID 1346378; in the data active = activity change below about -50%; inconclusive = mostly about -30% to -49%;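 also: -100% = wells without enzyme as full effect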
#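 In this quantitative HTS, ADP production by PI4K2A was quantified luminescently after 1 h at ambient temperature; 100 microM adenosine served as plate-quality control.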
# * hit, by the source's call; i = inactive; ? = inconclusive; . = not tested or not shown; ! = not confirmed by another sample. Rule as the data show it, unless noted: active = activity change below about -65%; inconclusive = mostly about -30% to -63%; inactive = weaker than that. Unless noted, % is scaled to controls: 0 for no effect and ±100 for the full control effect.
SMILES,PI5P4Ka inh,CtBP-E1A inh,pAkt inh,Six1-Eya2 inh,PI4K2A block
Cc1ccccc1NC1=C/C(=N\S(=O)(=O)c2cccs2)c2ccccc2C1=O,-13.7,-85.5*,i,-84.1*,?
Cc1ncc(CO)c(/C=N/NC(=O)c2ccccc2Br)c1O,6.6,-82.6*,i,-90.5*,-1.5
OCCNCCOc1ccccc1-c1ccccc1,0.2,6.3,i,8.8,6.5
COc1cccc(-c2coc3c(C)c4oc(=O)c(CCC(=O)O)c(C)c4cc23)c1,0.5,-87.6*,i,?,-0.6
COc1cccc2c(SCC(=O)N/N=C/c3ccc(O)c(O)c3)cc(C)nc12,-5.1,-74.3*,i,-71.3*,1.6
COc1cccc2c(SCC(=O)N/N=C/c3ccccc3)cc(C)nc12,2.0,-2.4,i,-7.1,-5.4
O=C(O)Cc1cccc(=O)c(O)c1C(=O)O,-17.8,?,i,-72.6*,-3.8
Cn1c(=NC(=O)C2CCN(S(=O)(=O)c3cccs3)CC2)sc2ccccc21,-2.8,4.1,-90.9%*!,4.0,8.8
CC(C)(C)c1[nH]nc2c1C(c1ccncc1)C(C#N)=C(N)O2 (configuration not stated),-50.8*,13.2,i,1.8,-1.5
COc1cc(C)c(Cl)cc1S(=O)(=O)N1CCCC1,2.4,-17.9,i,17.6,-2.1
O=c1oc(Nc2ccc(F)cc2)nc2ccccc12,3.0,20.5,i,10.7,-57.4*
O=C(CSc1nnc(NCc2ccccc2)s1)NC1CCS(=O)(=O)C1 (configuration not stated),-0.7,0.1,i,0.4,-3.0
Cc1c(N/N=C(\C#N)C(=O)c2ccccc2)c(=O)n(-c2ccccc2)n1C,3.1,?,i,-86.3*,2.1
C#CCOCCOCCOCCNc1nc(N2CCN(C(=O)C(Cc3cc4ccccc4[nH]3)n3cc(C(N)Cc4ccc(O)cc4)nn3)CC2)nc(N2CCN(C(=O)C(Cc3cc4ccccc4[nH]3)n3cc(C(N)Cc4ccc(O)cc4)nn3)CC2)n1 (configuration not stated),-91.6*,-17.6,i,-14.3,-3.7
Cc1nc2cc(-c3ccccc3)sc2c(=O)n1N,-71.7*,-0.2,i,1.6,-80.3*
COc1cccc(NC(=O)c2ccc3snnc3c2)c1,1.2,-4.8,-112.6%*,-20.6,12.1
CC(Cc1cccs1)NC(=O)Nc1ccc(Cl)c(Cl)c1 (configuration not stated),6.0,2.9,-103.0%*,7.7,3.0
C=CCSc1ncc(C(=O)OCC)c(N)n1,5.5,9.1,i,2.8,-0.6
COCCn1c(NC(=S)NC(=O)C2CC2)cc(=O)[nH]c1=O,-60.2*,-15.5,i,-26.0,-3.1
C=CCSC(=S)Nc1c(C)n(C)n(-c2ccccc2)c1=O,4.0,7.7,i,9.2,3.5
CCC(NC(=O)CCc1c(C)c2cc3c(-c4ccccc4)coc3cc2oc1=O)C(=O)O (configuration not stated),?,-76.6*,i,-22.6,-0.3
Cc1c(Cl)cnc(NC(=O)COC(=O)c2ccc([N+](=O)[O-])s2)c1Cl,-78.5*,-18.5,i,-21.3,-7.3
C/C(=N\NC(=O)C1CCCN(S(=O)(=O)c2ccccc2)C1)c1ccncc1 (configuration not stated),-1.1,-1.3,i,-5.6,-0.9
CCOC(=O)N1CCC(NC(=O)c2c(C)nn(-c3cccc(C)c3)c2-n2cccc2)CC1,.,.,.,.,1.9
O=c1c(-c2ccccc2)c1-c1ccccc1,.,.,.,.,20.2
SMILES,PI5P4Ka inh,CtBP-E1A inh,pAkt inh,Six1-Eya2 inh,PI4K2A block
Cc1cc(C(=O)COC(=O)c2cc(Cl)c(O)c(Cl)c2)c(C)n1C,-64.2*,-25.7,i,?,-7.2
COc1nccnc1NS(=O)(=O)c1ccc(NC(=S)NC(=O)c2ccc(F)c(F)c2)cc1,-11.2,-2.4,i,-8.5,-0.8
COc1cc(OC)c(OC)cc1/C=N/N(C)c1ccccc1,-1.0,?,i,-66.0*,2.6
C/C(=N\NC(=O)c1ccncc1)c1cc2ccccc2oc1=O,2.9,-4.6,i,-80.0*,-4.2
Cc1ccc2nc3c(cc2c1)CN(Cc1ccco1)C(=NCC1CCCO1)S3 (configuration not stated),-19.2,-6.9,i,-8.3,5.8
O=C(O)c1ccc(-n2nnnc2SCc2ccccc2F)cc1,-6.6,0.4,i,8.5,-2.8
COc1ccccc1N1CCN(S(=O)(=O)/C=C/c2ccccc2)CC1,-1.5,-3.9,-125.5%*,-1.5,11.4
Cc1cccc(Nc2nn3c(=O)c4ccccc4nc3s2)c1,-2.4,-22.9,-101.6%*,-6.2,4.0
CCOC(=O)CSC1=C(C#N)C(=O)NC(c2ccc(OC)cc2)S1 (configuration not stated),-63.2*,-0.8,i,-2.6,-13.5
CCOc1ccc(S(=O)(=O)N(CC(=O)NCCSc2ccccc2)c2ccccc2)cc1,.,.,.,.,1.7
CCN(CC)C(=O)c1sc2nc(-c3ccccn3)[nH]c(=O)c2c1C,0.5,-88.4*,i,-89.9*,-4.6
Cc1c(Br)c(O)c(Br)c(O)c1/C=N/n1c(-c2ccccc2)n[nH]c1=S,-83.0*,?,i,-24.8,0.7
O=C(Cn1sc2ccccc2c1=O)NC12CC3CC(CC(C3)C1)C2,-90.5*,10.4,i,3.8,-2.0
Cc1ccc(N/N=C(\C#N)C(N)=S)cc1C,-51.4*,.,i,-5.7,-1.9
CN1CCN(NC(=O)c2cccs2)CC1,1.5,-10.6,i,-2.5,-0.2
O=C(O)/C(=N/NC(=O)c1ccc(Cl)cc1)c1ccccc1,0.9,.,i,6.1,-4.1
COc1cc(/C=N/Nc2nc3ccccc3s2)cc([N+](=O)[O-])c1O,-51.2*,.,i,-81.8*,-5.3
Cc1cccc(C(=O)NNC(=O)c2n[nH]c(=O)c3ccccc23)c1C,-24.1,0.0,i,15.3,-7.3
NC(=O)C1CCN(C(=O)/C=C/c2cc(Br)ccc2F)CC1,6.3,16.2,i,1.6,0.2
Nc1nc2ncc(C(=O)c3cc(Cl)cc(Cl)c3O)cc2s1,-56.6*,-72.2*,i,?,7.3
O=C(Cn1ccc(C(F)(F)F)n1)N/N=C/c1ccc2c(c1)OCO2,6.5,-18.3,i,1.7,-9.6
CC(=O)c1sc(NC(=O)C(C)C)nc1C,-6.7,0.7,i,-0.5,-0.1
CCOc1ccc(N)c(SSc2cc(OCC)ccc2N)c1,?,.,i,?,-22.2
O=C(CCN1CCN(c2ccccc2)CC1)N/N=C/c1ccc(O)c(O)c1O,-68.8*,?,i,?,-19.2
CCn1c(SCC(=O)Nc2ccccc2OC)nc2ccccc2c1=O,.,-6.8,i,-6.1,-2.1
C(=N\n1cnnc1)/c1ccc(OCc2cccc3ccccc23)cc1,0.5,-0.7,-134.4%*,-14.3,1.6
